Screens deposited in PubChem BioAssay by National Center for Advancing Translational Sciences (NCATS).
Most compounds without a hit are left out; they make up all but 7.9% or so of the library.
Marburg entry inh: qHTS for inhibitors of binding or entry into cells for Marburg Virus. actives 1.8% (n = 300,000). Potency, µM (top dose mostly 37.8 µM), without a hit: at the top dose activity change, negative = inhibition, actives largely listed as inhibitors. Marburg virus pseudotyped entry inhibition, cell reporter; calls by dose curve; tested in HEK293 cells; also: potency is read from the fitted curve at half-maximal effect
HCV inhibitor: qHTS Assay for Inhibitors of Hepatitis C Virus (HCV). Huh7.5.1 HCVcc-Cre infection, luciferase reporter, 44 h. actives 3.4% (n = 340,000). Potency, µM (top dose mostly 41.8 µM), for inactives: at the highest dose activity change, negative = inhibition, most hits filed as inhibitors. AID 651820, 2012; active = well fitted inhibition curve with a large enough effect; inconclusive = small, poorly fitted or top-dose-only effect, or another doubt; inactive = no such curve, though single readings can be large or run the other way; also: potency is read from the fitted curve at half-maximal effect
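Reporter virus HCVcc-Cre (~0.5 moi) infects cells exposed to compound; seeding density 1,000 cells/well with 4 h settling beforehand. Luminescence, 15 sec read, taken 44 h post-infection following a 15 min RT substrate incubation.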
FMDV antiviral: High Throughput Screening for Foot and Mouth Disease Virus Antivirals; Potency, µM (series often up to 57.9 µM), for inactives: at the highest dose activity change, negative = inhibition, actives largely listed as inhibitors; AID 1159524, 2015; actives 1.2% (n = 410,000); FMDV antiviral cell-based qHTS; calls by dose curve; tested in HEK293T cells; also: read-out not given here; potency is read from the fitted curve at half-maximal effect; nearly all actives have a fitted effect of over 45% in size
LASV entry inh: qHTS for Inhibitors of binding or entry into cells for Lassa Virus | Lassa virus pseudotype entry inhibition, cell reporter | Potency, µM (series often up to 37.9 µM), for the others: at the highest dose activity change, negative = inhibition, actives largely listed as inhibitors | actives 1.2% (n = 300,000) | AID 540256, 2011; calls by dose curve; tested in HEK293 cells; also: potency is read from the fitted curve at half-maximal effect; nearly all actives have a fitted effect of over 50% in size
HCMV antiviral: qHTS Assay for inhibitors of the human cytomegalovirus (HCMV) | HFF cells, HCMV-luciferase reporter, 72 h; active compounds read low | activity change, negative = inhibition, % at 57.5 µM | actives 4.5% (n = 410,000) | AID 1259415, 2018; in the data active = activity change below about -60%; inconclusive = no clear call, values can overlap the other calls; inactive = above about -39%
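HFF cells seeded 16 h at 37C, treated with compounds, infected with luciferase-reporter HCMV at MOI 1 PFU/cell; luciferase read at 72 h post infection, normalized to buffer-only and Salinomycin controls.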
Starred values were filed as active, the others as inactive; ? = inconclusive; . = no result given; [ ] = another dose, or the depositor's remark. % is scaled to controls: 0 for no effect and ±100 for the full control effect.

SMILES | Marburg entry inh | HCV inhibitor | FMDV antiviral | LASV entry inh | HCMV antiviral
CCCCOCc1cc(CN2CCN(c3cccc(Cl)c3)CC2)c(O)c2ncccc12 | ? | . | 0.0% | ? | -100.1*
COC(=O)Cc1[nH]nc2c1C(C1C=CCCC1)C(C#N)=C(N)O2 (centres undefined) | -1.2% | ? | 15.8µM* | 3.0% | -7.9
COC(=O)[C@]1(C#N)[C@H](CC(C)C)C(=O)N(Cc2ccc(Cl)cc2)[C@@H]1c1ccc(OC)cc1 | . | . | . | . | 9.7
O=C(Nc1ccccc1N1CCCC1)c1cccc(-c2cc3ccccc3oc2=O)c1 | -13.1% | ? | -8.6% | -2.2% | 41.0
COc1ccccc1NC(=O)c1c([N+](=O)[O-])c(C(C)(C)C)nn1C | -10.7%[46.1 µM] | 4.6% | -24.5% | -18.9% | -67.7*
C/C(Cl)=C\Cn1c(NCCc2ccccc2)nc2c1c(=O)n(C)c(=O)n2C | 3.66µM* | 2.51µM* | . | 4.61µM* | -94.9*
Cc1cc(NC(=O)c2ccc3nccnc3c2)ccc1Br | ? | ? | -30.7% | -24.9% | 26.1
C(=NN1CCCCCC1)c1cccc2ccccc12 | 17.1% | 12.2% | 44.5% | 16.6% | -19.8
Cn1cccc1C(=O)OCC(=O)N1CCc2ccccc2C1 | . | . | 29.3% | . | -61.1*
COc1ccc2c(=O)c(OC)c(-c3ccccc3)oc2c1 | . | . | 10.6% | . | .
Cc1ccc(-c2nnc(SCCC(=O)N3CCOCC3)o2)cc1 | -11.2%[46.1 µM] | 15.3% | 1.4% | ? | -100.5*
O=C(c1ccc([N+](=O)[O-])cc1)N1CCc2ccccc2C1 | 3.0%[46.1 µM] | 8.5% | 4.8% | 7.2% | -67.5*
Cc1cc(Cl)ccc1NC(=O)CCS(=O)(=O)c1ccc2c(c1)CC(C)N2C(=O)C1CC1 (centres undefined) | . | . | -24.8% | -1.5%[46.1 µM] | -65.1*
CCOC(=O)c1ccc2[nH]c3c(c2c1)CCCC3 | . | 6.8% | 65.7% | . | 71.7
O=C(NCC1(N2CCOCC2)CCCCCC1)c1cnn(-c2nccc(-c3ccco3)n2)c1C1CC1 | . | . | -0.4% | . | .
CC(=O)Nc1cc(-c2ccc(N3CCN(C)CC3)cc2)cn2c(-c3ccc(S(C)(=O)=O)cc3)cnc12 | . | . | -7.1% | . | -4.5
CCCc1nc2ccc(C)cn2c1Cc1ccccc1C(F)(F)F | . | . | -16.9% | . | -69.1*
c1ccc2c(c1)CSc1ccccc1C2C1=NCCN1 (centres undefined) | ? | -11.2% | -2.2% | -15.9% | -13.2
Cc1ccc(-c2nc3ccccn3c2Nc2ccc3c(c2)OCO3)o1 | -9.5%[46.1 µM] | . | -23.0% | 28.2%[46.1 µM] | -101.0*
COC(=O)CSc1nnc(-c2cccc(O)c2)o1 | . | . | 5.2% | 1.0%[46.1 µM] | -64.7*
Cc1nc2c(c(=O)c3ccccc3n2C)c(=O)n1C1CCCC1 | . | . | . | . | 56.9
COc1ccc(Br)cc1CNC(=O)CCSCc1ccc(Cl)cc1 | . | . | -8.1% | 9.1%[46.1 µM] | -37.7
CC1CN(C(=O)N2CCC(C(=O)NCc3cccs3)CC2)c2cc(Cl)ccc2O1 (centres undefined) | . | . | -28.2% | -17.7%[46.1 µM] | -11.4
Cc1cc2c(cc3c(SCc4ccc(Cl)cc4)nnc(C)n32)o1 | . | . | 2.7% | 20.6%[46.1 µM] | -11.8
CCOC(=O)N/N=C1\C[C@@H](O)[C@@H](O)[C@@H]2[C@@H]3C(=O)N(CC)C(=O)[C@@H]3CC[C@H]12 | 7.5%[14.2 µM] | . | . | . | .
CCCCn1c(=N)n(CC(O)COc2ccccc2)c2ccccc21 (centres undefined) | ? | ? | ? | ? | 14.0
O=C(Nc1ccc(N2CCCC2)cc1)c1cccc(Cl)c1Cl | -22.4% | ? | 57.5% | 3.8% | -80.3*
COc1ccc(OC[C@H]2CN3[C@H](c4ccc(Br)cc4)[C@H](C)CC[C@H]3C(=O)O2)cc1 | -7.5%[14.2 µM] | . | . | . | .
OCCN(C=NC1=NN(c2cccc(C(F)(F)F)c2)CC1)CCO | 8.8% | -21.1% | 21.5% | 5.6% | -10.2
Cc1cccc(OCC(=O)Nc2ccc(C(=O)OCc3cc(=O)n4nc(C5CC5)sc4n3)cc2)c1 | . | . | -7.7% | ? | 5.4
